Columns and labels:
Test in all cases: PBM binding z-score (relative to random genomic background probes); higher = stronger binding; sequences stand for … in GC…GCGATTGACAGCGTAGAATGAAGG
[1] = test system: PPARg:RXRa DBDmut IVT, anti-RXR (DBD mutation: RXRa K156A/R161A, NR concentration 270 nM, RXRa partner concentration 90 nM)
How it was run: (§1)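 Scanned fluorescence from custom Agilent 4×180K protein-binding microarrays was regression-normalized. Binding z-scores use random background probes as reference. Ligand-free nuclear receptor dimers were incubated on the arrays for 1 h and detected with antibodies against each partner (one per run).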

[2] = test system: PPARg:RXRa IVT, anti-PPARg (NR concentration 270 nM, RXRa partner concentration 90 nM)
How it was run: as §1

[3] = test system: PPARg DBDmut:RXRa IVT, anti-PPARg (DBD mutation: PPARg1 K132A/R137A, NR concentration 270 nM, RXRa partner concentration 90 nM)
How it was run: as §1

[4] = test system: PPARg DBDmut IVT, anti-PPARg (DBD mutation: PPARg1 K132A/R137A, NR concentration 270 nM)
How it was run: as §1

[5] = test system: PPARg homodimer (NR concentration 180 nM)
How it was run: as §1

[6] = test system: PXR:RXRa (NR concentration 270 nM, RXRa partner concentration 90 nM)
How it was run: as §1

[7] = test system: PXR homodimer (NR concentration 270 nM)
How it was run: as §1

[8] = test system: RARa:RXR (NR concentration 270 nM, RXRa partner concentration 90 nM)
How it was run: as §1

[9] = test system: RARa homodimer (NR concentration 270 nM)
How it was run: as §1

[10] = test system: RARb:RXRa (NR concentration 270 nM, RXRa partner concentration 90 nM)
How it was run: as §1

[11] = test system: RARb homodimer (NR concentration 270 nM)
How it was run: as §1

[12] = test system: RARg:RXRa (NR concentration 270 nM, RXRa partner concentration 90 nM)
How it was run: as §1

[13] = test system: RARg homodimer (NR concentration 270 nM)
How it was run: as §1

[14] = test system: RXRa DBDmut IVT, anti-RXR (DBD mutation: RXRa K156A/R161A, NR concentration 90 nM)
How it was run: as §1

[15] = test system: RXRa homodimer (NR concentration 180 nM)
How it was run: as §1

[16] = test system: THRa:RXRa (NR concentration 90 nM, RXRa partner concentration 90 nM)
How it was run: as §1

[17] = test system: THRa homodimer (NR concentration 90 nM)
How it was run: as §1

[18] = test system: VDR:RXRa (NR concentration 270 nM, RXRa partner concentration 90 nM)
How it was run: as §1

[19] = test system: VDR homodimer (NR concentration 270 nM)
How it was run: as §1

Sequence | PBM binding z-score [1] | PBM binding z-score [2] | PBM binding z-score [3] | PBM binding z-score [4] | PBM binding z-score [5] | PBM binding z-score [6] | PBM binding z-score [7] | PBM binding z-score [8] | PBM binding z-score [9] | PBM binding z-score [10] | PBM binding z-score [11] | PBM binding z-score [12] | PBM binding z-score [13] | PBM binding z-score [14] | PBM binding z-score [15] | PBM binding z-score [16] | PBM binding z-score [17] | PBM binding z-score [18] | PBM binding z-score [19]
GTGCCAAGGTGAATAGGTCGTTGATGAGTAGGCG | 2.01 | 2.66 | 0.113 | -0.755 | 1.02 | 0.425 | 0.19 | 1.38 | 0.262 | 2.09 | 1.92 | 2.61 | 1.46 | -0.262 | 1.55 | 1.72 | 0.56 | 0.576 | -0.115
CGAACTAGGTCAAGGACAGCGAATCTCCGCACGC | 7.76 | 8.26 | 2.54 | 2.03 | 1.63 | 1.06 | 0.0262 | 1.9 | 0.554 | 3.81 | 3.31 | 3.9 | 4.6 | 1.5 | 2.63 | 3.17 | 2.2 | 1.31 | 0.441
TCATATAGATAATACAGGTGAAAGTCGGCATCTA | 2.86 | 1.53 | 1.59 | 1.15 | 0.855 | 0.717 | 0.495 | 1.04 | 2.03 | 0.481 | 0.362 | 0.456 | 0.632 | 2.07 | 1.02 | 0.394 | 0.216 | 1.17 | 0.608
CCAGACAGGTGAAAGGTAACACAGTCTGGTACGC | 2.09 | 3.4 | -0.472 | -0.499 | 0.837 | 1.29 | -0.0519 | 1.69 | 0.436 | 1.36 | 1.1 | 1.72 | 1.07 | -0.201 | 2.27 | 1.02 | -0.219 | 0.959 | -0.147
CAGCCTAGGTCAGCGCCAGTATAGGAGGAACGTT | 1.84 | 1.37 | -1.15 | -0.469 | 0.899 | 0.373 | -0.685 | 1.15 | -0.632 | 3.71 | 2.6 | 2.85 | 4.04 | 0.449 | 1.55 | 2.05 | 0.498 | 0.303 | -0.621
CGTCCAAGGTCAAACGTCAGTGAAGAGATGACGG | 4.12 | 4.1 | 0.591 | -0.466 | 2.61 | 4.43 | 0.834 | 5.04 | 0.465 | 5.22 | 3.94 | 6.09 | 6.4 | 3.98 | 6.29 | 3.76 | 2.1 | 4.37 | 3.22
CCTTACGGGTCACGAGGTTATCGCACGACGAGCG | 4.34 | 5.24 | 1.36 | 0.803 | 3.23 | 4.75 | 0.615 | 6.45 | 0.798 | 4.5 | 4.01 | 6.31 | 5.55 | 1.96 | 7.47 | 3.72 | 1.12 | 5.31 | 2.04
ATCTGTAGGTAAAAGTTCAGTGAATCCCGAGGAT | 1.88 | 3.51 | 0.891 | 0.681 | 1.13 | 2.01 | 1.1 | 2.07 | 1 | 2.38 | 2.42 | 1.79 | 1.84 | 0.663 | 1.65 | 0.83 | -0.173 | 1.27 | 1.36
